# Assay results reported in PubChem BioAssay.
# Unmarked numbers belong to inactive results. No rule for the calls is given here.
# Molecular target: Pantothenate synthetase (Mycobacterium tuberculosis (strain ATCC 25618 / H37Rv)) (UniProt P9WIL5)
# Assay: Coupled enzyme confirmation of inhibitors against recombinant Mtb PanC (AID 375);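 also: 0% = full reaction with vehicle and 100% = no enzyme background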
# Conditions: coupled enzyme assay; at 10 µM, hits give high values
# Chain of Pantothenate synthetase (Mycobacterium tuberculosis (strain ATCC 25618 / H37Rv)) (P9WIL5 whole entry, looked up): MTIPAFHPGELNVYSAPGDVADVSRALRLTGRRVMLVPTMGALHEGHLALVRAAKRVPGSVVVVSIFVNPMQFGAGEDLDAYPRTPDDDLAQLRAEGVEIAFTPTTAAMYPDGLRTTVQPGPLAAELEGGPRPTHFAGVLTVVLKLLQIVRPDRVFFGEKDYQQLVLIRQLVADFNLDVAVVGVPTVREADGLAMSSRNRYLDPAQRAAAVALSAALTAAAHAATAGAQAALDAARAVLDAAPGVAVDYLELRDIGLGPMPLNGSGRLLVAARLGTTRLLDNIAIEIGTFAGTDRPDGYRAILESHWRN
row,Structure (SMILES),inhibition
1,Cc1c(NC(=O)C(C)OC(=O)c2cc3c4ccccc4n(C)c3s2)c(=O)n(-c2ccccc2)n1C (stereo not given),0%
2,CCOC(=O)c1cc2n(n1)C(C(F)(F)C(F)(F)F)CC(C)N2 (stereo not given),1%
3,O=C1OC2(c3ccccc3)C3CCCC2C13,3%
4,Cc1nn(C)cc1NC(=O)CCSc1nc(-c2ccco2)cc(C(F)(F)F)n1,0%
5,CCN(CCNC(=O)C1CCN(S(=O)(=O)c2cccc3cccnc23)CC1)c1ccccc1,1%
6,CC(=O)c1cc2c(cc1NC(=O)CN1CCN(C(=O)c3ccco3)CC1)OCO2,4%
7,COC(=O)c1c(NC(=O)c2ccc(S(=O)(=O)N3CCOCC3)cc2)sc2c1CCN(C)C2,0%
8,CCOC(=O)C1CCN(C(=O)CN(Cc2ccccc2)S(C)(=O)=O)CC1,1%
9,O=C(Nc1ccc(Cc2ccc(NC(=O)N3CCOCC3)cc2)cc1)N1CCOCC1,2%
10,CC1(C)C(c2ccccc2)=NC(c2ccccc2)N1O (stereo not given),3%
11,CC(C)(C)NC(=O)C(c1ccco1)N(C(=O)Cn1nnc(-c2ccc(F)cc2)n1)c1ccccc1F (stereo not given),5%
12,O=C(C1CCCCC1)N1CCC(c2nc3c(nnn3Cc3ccccc3Cl)c(=O)[nH]2)CC1,4%
13,COc1ccc(NS(=O)(=O)c2coc(C(N)=O)c2)cc1Cl,0%
14,COc1ccc(-c2noc(CN(C(=O)C(C)(C)C)C(C)C)n2)cc1,0%
15,O=C(NC1CCCC1)C(c1cccs1)N(Cc1ccco1)C(=O)Cn1nnc(-c2cccs2)n1 (stereo not given),0%
16,CCOC(=O)Cn1c(S(=O)(=O)Cc2ccccc2)nc2ccccc21,0%
17,COc1cccc(OCc2nc3c4cnn(-c5ccccc5)c4ncn3n2)c1,0%
18,Clc1ccccc1CN1CCc2sccc2C1,0%
19,CC1CCN(Cc2ccc(-c3nn[nH]n3)cc2)CC1,0%
20,Cc1ccccc1NC(=O)C1CCN(c2cnccn2)CC1,0%

row,Structure (SMILES),inhibition
1,CSC1=C(C#N)C(c2ccc(Cl)cc2)C2=C(CC(C)(C)CC2=O)N1 (stereo not given),2%
2,COc1ccc(N=c2scc(-c3ccc(S(=O)(=O)N4CCOCC4)cc3)n2CCCO)cc1,0%
3,COC(=O)c1onc(C(=O)c2ccccc2)c1C(=O)OC,0%
4,Cc1ccc(C)c(SCC(=O)Nc2nnc(-c3ccccc3)o2)c1,10%
5,O=C(CS(=O)(=O)c1cn(Cc2ccc(Cl)cc2)c2ccccc12)N1CCCC1,6%
6,COc1ccc(S(=O)(=O)N2CCN(c3ccc(C)cc3C)CC2)cc1OC,3%
7,O=S(=O)(c1ccc2c(c1)OCCO2)N1CCC(n2nnc3cc(F)ccc32)CC1,1%
8,Cn1c(Cc2ccccc2)nnc1SCC(=O)N1CCOCC1,0%
9,Cc1ccc(Nc2nc(CSc3nnnn3C)cs2)cc1,0%
10,O=C(OCC(=O)c1cccs1)C1=COCCO1,0%
11,O=C(c1cc(C2CC2)on1)N1CCN(C(c2ccccc2)c2ccccc2)CC1,0%
12,COc1ccc(-c2cc(C(F)(F)F)nc(SCCC(=O)N3CCOCC3)n2)cc1,1%
13,CN(c1ccccc1)S(=O)(=O)c1cc(C(=O)N2CCN(c3ccccn3)CC2)ccc1Cl,0%
14,CCOC(=O)NC(=O)CSc1nnnn1-c1ccc(Cl)cc1,0%
15,Cc1ccc(S(=O)(=O)C2(C(=O)N3CCCCCC3)CC2)cc1,0%
16,CCn1nc(C)c(NC(=O)c2cc(Br)ccc2Cl)c1C,15%
17,COc1cc2c(C)nc(C)c(C#N)c2cc1OC,0%
18,COc1cc(C(Nc2ccc3c(c2)OCO3)C(=O)NC2CCCCC2)cc(OC)c1OC (stereo not given),2%
19,CCOc1ccc(Cn2nnc(C(=O)NCc3ccc(OC)cc3)c2N)cc1,2%
20,Cc1cccc(NC(=O)Cn2c(=O)n(C)c3ccccc32)c1,0%
